Test [1] in a line: NCI Yeast Anticancer Drug Screen. Data for the rad50 strain (AID 155).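 Further: 0% = growth of vehicle-only cultures of the same strain.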 The settings on record: S. cerevisiae rad50 strain growth inhibition, active compounds read high; at 50.0 µM unless noted. The method in brief: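 Yeast carrying a defined DNA repair defect were exposed to test compounds, and growth was compared with vehicle-treated controls to give percent inhibition.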
Test [2] in a line: NCI Yeast Anticancer Drug Screen. Data for the mec2-1 strain (AID 157). The conditions noted are these: S. cerevisiae mec2-1 strain, active compounds read high; at 50.0 µM unless noted. Summed up:
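Compounds were applied to mec2-1 yeast cells. Their growth was then compared with that of vehicle-treated cultures to give growth inhibition.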

The nature of test [3]: NCI Yeast Anticancer Drug Screen. Data for the sgs1 mgt1 strain (AID 161).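 Further: 0% = growth of cultures given vehicle only.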 The conditions noted are these: S. cerevisiae sgs1 mgt1 strain, active compounds read high; at 50.0 µM unless noted. Summed up:
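Percent growth inhibition was derived by comparing compound-exposed mutant yeast with vehicle-exposed cultures. The strain carries alterations in DNA damage repair.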

A short description of test [4]: NCI Yeast Anticancer Drug Screen. Data for the bub3 strain (AID 167). The settings on record: S. cerevisiae bub3 mutant strain, active compounds read high; at 50.0 µM unless noted. The method in brief:
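Compounds were applied to a genetically altered yeast strain carrying a cell-cycle control defect. Growth inhibition was scored against vehicle-treated controls.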

Test [5] is described as follows: NCI Yeast Anticancer Drug Screen. Data for the mlh1 rad18 strain (AID 175). The settings on record: S. cerevisiae mlh1 rad18 strain growth inhibition, active compounds read high; at 50.0 µM unless noted. Summed up:
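A repair-deficient yeast strain is exposed to test compound, and growth is scored relative to vehicle-treated controls.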

Test [6] is described as follows: NCI Yeast Anticancer Drug Screen. Data for the cln2 rad14 strain (AID 165).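 Further: 0% = growth equal to vehicle treated cultures.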 The conditions noted are these: S. cerevisiae cln2 rad14 strain, active compounds read high; at 50.0 µM unless noted. Summed up:
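Strain: cln2 rad14 yeast, altered in cell cycle control and DNA damage repair. Read-out: growth inhibition vs vehicle.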

Several values for one entry are separate records, joined by “and”; a condition that tells them apart may be missing. Equal values may be shown once. The panel holds about 79,000 compounds, 15% with a hit somewhere; the sample as a whole holds those more often. A number with no mark means an inactive call. Activity calls are given as the source filed them. No stated cut-off is given here; in the data, active means growth inhibition above about 70%; inactive means the rest.

`C=C1C=C2CCC3C(CCC4(C)C(C(C)CCCC(C)C)CCC34)C2(C)CC1` (stereo not given): the growth inhibition is 82.5% (active) in test [1]; 57.6% in test [2]; 84.9% (active) in test [3]; 28.2% in test [4]; 74.2% (active) in test [5].

Consider `O=C(O)/C=C/c1cccc(F)c1`, for which the growth inhibition in test [1] is -16.6%; in test [2], -12.2%; in test [3], -4.9%; in test [6], -15.9%; in test [5], 10.2%.

`COc1ccc(/C=C2/C/C(=C/c3ccc(OC)cc3)C2=O)cc1`: the growth inhibition in test [1] is 14.2%; in test [2] it was 9.25%; in test [3], 10.2%; in test [4] it was 4.65%; in test [5], 15%.

Regarding `O=c1[nH]nc(Cc2ccccc2)n1CCO`, the growth inhibition in test [1] is 13.2%; in test [2], 2.65%; in test [6], 1.3%; in test [4], 8.9%; in test [5] it was -43.4%.

As for `CCOC(=O)c1c[nH]n(-c2ccccc2)c1=O`, the growth inhibition in test [1] was 9.65%; in test [2], -3.95%; in test [6], -3.15%; in test [4] it was -2.7%; in test [5], 12.6%.

As to `O=C1CSC(c2ccccc2Cl)N1c1n[nH]c(=S)s1` (stereo not given), the growth inhibition was -13.8% in test [1]; -17.6% in test [2]; -55% in test [6]; -23.6% in test [4]; 1% in test [5].

Turning to `Cn1nnn(Cc2ccccc2)/c1=N/C(=S)Nc1ccccc1`, the growth inhibition in test [1] was -11.6%; in test [2], -6.75%; in test [6], -7.45%; in test [4] it was 3.1%; in test [5], -21.4%.

On to `CC(=O)NC(C(=O)O)C(C)C` (stereo not given), for which the growth inhibition was 6.4% in test [1]; -0.75% in test [2]; -4.2% in test [6]; 0.85% in test [4]; 6.7% in test [5].

For `CSc1ccc(Nc2cc(=O)[nH]c(=O)[nH]2)cc1`, the growth inhibition was 14.6% in test [1]; 8.75% in test [2]; 2.3% in test [6]; 3.7% in test [4]; -10.9% in test [5].

As for `C=CCSc1cccc(C)c1`, the growth inhibition in test [1] is -19.4%; in test [2], 14.9%; in test [6] it was -25.6%; in test [4] it was -14.1%; in test [5], -16.1%.

For the compound `COC(=O)CC1(C(=O)OC)NC(=O)c2cc(OC)c(Cl)cc2N1` (stereo not given), the growth inhibition in test [1] was -4.2%; in test [2] it was 7.6%; in test [6] it was 13.6%; in test [4] it was -4.9%; in test [5], -19.6%.

`N#C/C(=C/NC(N)=S)C(N)=O`: the growth inhibition in test [1] was -25.6%; in test [2] it was 10.3%; in test [6], 14.6%; in test [4], -27.1%; in test [5], 20.7%.

As for `COc1cc(C2c3cc4c(c(OC5OC(CO)C(O)C5O)c3CC3COC(=O)C32)OCO4)cc(OC)c1OC` (stereo not given), the growth inhibition in test [1] was 34.4%; in test [2], 6.65%; in test [6], 19.9%; in test [4], -0.95%; in test [5], 5.7%.

In the case of `O=C1c2ccccc2-c2c1c1ccccc1c(=O)n2-c1ccccc1`, the growth inhibition was -1.7% in test [1]; -26.1% in test [2]; -5.85% in test [6]; -13.6% in test [4]; -51.6% in test [5].

For the compound `O=C(O)CCCCC1CCCCC1`, the growth inhibition in test [1] is 53.1%; in test [2], 17.1%; in test [6], 17.1%; in test [4] it was 33.6%; in test [5] it was 43.1%.

On to `COC(=O)OCCOC(=O)OC`, for which the growth inhibition in test [1] was 3.15%; in test [2] it was 1.5%; in test [6], 18.1%; in test [4] it was 15.3%; in test [5] it was 9.5%.

For `OC(c1ccc(Cl)cc1)c1ccccn1` (stereo not given), the growth inhibition in test [1] was 1.7%; in test [2], -9%; in test [6] it was -17%; in test [4], -18.9%; in test [5], -8.75%.

As for `Cc1ccc([N+](=O)[O-])cc1NS(=O)(=O)c1cc(Cl)c(Cl)cc1Cl`, the growth inhibition in test [1] is 19.8%; in test [2], 36.6%; in test [6], -8.5%; in test [4], 1.2%; in test [5], 61.2%.

Turning to `OC1COC(OCc2ccccc2)C(O)C1O` (stereo not given), the growth inhibition in test [1] was -16.4% and -2.85%; in test [2], -25.7% and -19.6%; in test [3], -18.1% and -11.5%; in test [4], 2.25% and 6%; in test [5] it was -3.4% and -12.2%.

As for `COCN1C(=N)C(C(=O)OC(C)(C)C)=C2C=C(O)C=CC21C` (stereo not given), the growth inhibition was -4.5% in test [1]; 14.7% in test [2]; 9.1% in test [6]; 22.2% in test [4]; 2.55% in test [5].

Turning to `COc1ccc2c(c1)c(COC(C)=O)c(C)c[n+]2[O-]`, the growth inhibition is 25.1% in test [1]; 28.8% in test [2]; 16.6% in test [6]; 22.1% in test [4]; 52.9% in test [5].

For the origin of these results see PubChem BioAssay (NCI).
